According to PubChem BioAssay (NCATS):
Records with an inconclusive call do not appear. Entries that show only a call come without a potency. Active and inactive are the calls of the source. The call rests on the fitted dose curve; in most records, active means well fitted inhibition curve with a large enough effect; inconclusive means small, poorly fitted or top-dose-only effect; inactive means flat fitted curve, though single readings scatter.

Tests used:
Assay in all cases: qHTS profiling for inhibitors of Plasmodium falciparum proliferation (AID 504749); further: nearly all actives have a fitted effect of over 60% in size
Settings in all cases: P. falciparum in erythrocytes, SYBR Green DNA, 72 h; series mostly up to 28.7 µM
P93_24 = tested on: P93_24
How it was run: (§1)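 Quantitative HTS: compounds pinned into medium, infected erythrocytes added (0.3% parasitemia, 2.5% hematocrit), 72 h culture at 37 C under 5% CO2. Saponin/Triton lysis with SYBR Green I, overnight RT, then fluorescence read.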

P94_40 = tested on: P94_40
How it was run: as §1

PAD = tested on: PAD
How it was run: as §1

PC15 = tested on: PC15
How it was run: as §1

PC26 = tested on: PC26
How it was run: as §1

PC49 = tested on: PC49
How it was run: as §1

SC27B = tested on: SC27B
How it was run: as §1

TAB109 = tested on: TAB109
How it was run: as §1

TAB113 = tested on: TAB113
How it was run: as §1

TAB165 = tested on: TAB165
How it was run: as §1
Potency means the concentration at half of the fitted maximal effect.

| Structure (SMILES) | Potency (P93_24) | Potency (P94_40) | Potency (PAD) | Potency (PC15) | Potency (PC26) | Potency (PC49) | Potency (SC27B) | Potency (TAB109) | Potency (TAB113) | Potency (TAB165) |
| --- | --- | --- | --- | --- | --- | --- | --- | --- | --- | --- |
| C#CCN(C)CCCOc1ccc(Cl)cc1Cl | inactive | inactive | inactive | inactive | inactive | inactive | inactive | inactive | inactive | inactive |
| FC(F)(F)c1ccccc1-n1ccnc1 | inactive | inactive | inactive | inactive | inactive | inactive | inactive | inactive | inactive | inactive |
| O=C(O)CCCCCCCC(=O)O | inactive | inactive | inactive | inactive | inactive | inactive | inactive | inactive | inactive | inactive |
| O=C(O)CN(CCOCCOCCN(CC(=O)O)CC(=O)O)CC(=O)O | inactive | inactive | inactive | inactive | inactive | inactive | inactive | inactive | inactive | inactive |
| CCN(CC)CC(=O)Nc1c(C)cccc1C | inactive | inactive | inactive | inactive | inactive | inactive | inactive | inactive | inactive | inactive |
| Cc1nc2c([nH]1)c(=O)n(C)c(=O)n2Cc1ccco1 | inactive | inactive | inactive | inactive | inactive | inactive | inactive | inactive | inactive | inactive |
| CC(N=C(NC#N)Nc1ccncc1)C(C)(C)C (stereo not drawn) | inactive | inactive | inactive | inactive | inactive | inactive | inactive | inactive | inactive | inactive |
| NC(Cc1ccc(Cl)cc1)C(=O)O (stereo not drawn) | inactive | inactive | inactive | inactive | inactive | inactive | inactive | inactive | inactive | inactive |
| NCCCNCCSP(=O)(O)O | inactive | inactive | inactive | inactive | inactive | inactive | inactive | inactive | inactive | inactive |
| Cc1nnc(SCC2=C(C(=O)O)N3C(=O)[C@@H](NC(=O)Cn4cnnn4)[C@H]3SC2)s1 | inactive | inactive | inactive | inactive | inactive | inactive | inactive | inactive | inactive | inactive |
| CCN(CC)CCCN(c1ccccc1)C1Cc2ccccc2C1 | 4.47 µM (active) | 5.01 µM (active) | 4.47 µM (active) | 4.47 µM (active) | 7.57 µM (active) | 3.98 µM (active) | 7.94 µM (active) | 3.55 µM (active) | 3.98 µM (active) | 3.98 µM (active) |
| O=C(CCNNC(=O)c1ccncc1)NCc1ccccc1 | inactive | inactive | inactive | inactive | inactive | inactive | inactive | inactive | inactive | inactive |
| NC(=O)c1ncn([C@@H]2O[C@H](CO)[C@@H](O)[C@H]2O)c1O | inactive | inactive | inactive | inactive | inactive | inactive | inactive | inactive | inactive | inactive |
| OCCN1CCN(CCCN2c3ccccc3C=Cc3ccccc32)CC1 | 7.94 µM (active) | 5.01 µM (active) | 3.55 µM (active) | 2.24 µM (active) | 4.78 µM (active) | 1.41 µM (active) | 7.94 µM (active) | 7.94 µM (active) | 6.31 µM (active) | 5.62 µM (active) |
| NC/C=C/C(=O)O | inactive | inactive | inactive | inactive | inactive | inactive | inactive | inactive | inactive | inactive |
| CCN1CCc2nc(N)oc2CC1 | inactive | inactive | inactive | inactive | inactive | inactive | inactive | inactive | inactive | inactive |
| c1cnc(N2CCN(Cc3ccc4c(c3)OCO4)CC2)nc1 | inactive | inactive | inactive | inactive | inactive | inactive | inactive | inactive | inactive | inactive |
| CN=C(NC#N)NCCSCc1nc[nH]c1C | inactive | inactive | inactive | inactive | inactive | inactive | inactive | inactive | inactive | inactive |
| CC(=O)OCC1=C(C(=O)O)N2C(=O)[C@@H](NC(=O)Cc3cccs3)[C@H]2SC1 | inactive | inactive | inactive | inactive | inactive | inactive | inactive | inactive | inactive | inactive |
| CC(C(=O)O)c1ccc(CC2CCCC2=O)cc1 (stereo not drawn) | inactive | inactive | inactive | inactive | inactive | inactive | inactive | inactive | inactive | inactive |
| Cc1scc2c1N(C(=O)CN1CCN(C)CC1)c1ccccc1NC2=O | inactive | inactive | inactive | inactive | inactive | inactive | inactive | inactive | inactive |  |

| Structure (SMILES) | Potency (P93_24) | Potency (P94_40) | Potency (PAD) | Potency (PC15) | Potency (PC26) | Potency (PC49) | Potency (SC27B) | Potency (TAB109) | Potency (TAB113) | Potency (TAB165) |
| --- | --- | --- | --- | --- | --- | --- | --- | --- | --- | --- |
| CCCCCN(CCCCC)C(=O)C(CCC(=O)O)NC(=O)c1ccc(Cl)c(Cl)c1 (stereo not drawn) | inactive | inactive | inactive | inactive | inactive | inactive | inactive | inactive | inactive | inactive |
| C[C@H](CS)C(=O)N1CCC[C@H]1C(=O)O | inactive | inactive | inactive | inactive | inactive | inactive | inactive | inactive | inactive | inactive |
| CC[N+](C)(C)c1cccc(O)c1 | inactive | inactive | inactive | inactive | inactive | inactive | inactive | inactive | inactive | inactive |
| NS(=O)(=O)c1cc2c(cc1Cl)NC(C1CC3C=CC1C3)NS2(=O)=O (stereo not drawn) | inactive | inactive | inactive | inactive | inactive | inactive | inactive | inactive | inactive | inactive |
| CCCCNC(=O)NS(=O)(=O)c1ccc(C)cc1 | inactive | inactive | inactive | inactive | inactive | inactive | inactive | inactive | inactive | inactive |
| CCCOc1ccccc1-c1nc2n[nH]nc2c(=O)[nH]1 | inactive | inactive | inactive | inactive | inactive | inactive | inactive | inactive | inactive | inactive |
| C[N+](C)(C)CCOC(N)=O | inactive | inactive | inactive | inactive | inactive | inactive | inactive | inactive | inactive | inactive |
| Nc1ncn([C@@H]2O[C@H](CO)[C@@H](O)[C@H]2O)c(=O)n1 | inactive | inactive | inactive | inactive | inactive | inactive | inactive | inactive | inactive | inactive |
| CCN1CCC[C@H]1CNC(=O)c1c(O)c(Cl)cc(Cl)c1OC | inactive | inactive | inactive | inactive | inactive | inactive | inactive | inactive | inactive | inactive |
| O=c1[nH]c(=O)n([C@H]2C[C@H](O)[C@@H](CO)O2)cc1Br | inactive | inactive | inactive | inactive | inactive | inactive | inactive | inactive | inactive | inactive |
| CC(=O)[C@@]1(O)CC[C@H]2[C@@H]3CCC4=CC(=O)CC[C@]4(C)[C@H]3CC[C@@]21C | inactive | inactive | inactive | inactive | inactive | inactive | inactive | inactive | inactive | inactive |
| COc1cc2c(cc1OC)-c1cc(=Nc3c(C)cc(C)cc3C)n(C)c(=O)n1CC2 | 3.55 µM (active) | 3.98 µM (active) | 3.16 µM (active) | 10 µM (active) | 6.01 µM (active) | 3.55 µM (active) | 2.82 µM (active) | 4.47 µM (active) | 3.16 µM (active) | 2.51 µM (active) |
| CC(=O)Nc1nnc(S(N)(=O)=O)s1 | inactive | inactive | inactive | inactive | inactive | inactive | inactive | inactive | inactive | inactive |
| CC(=O)Oc1cc(C(C)C)c(OCCN(C)C)cc1C | inactive | inactive | inactive | inactive | inactive | inactive | inactive | inactive | inactive | inactive |
| COC(=O)[C@H]1[C@H]2C[C@@H]3c4[nH]c5cc(OC)ccc5c4CCN3C[C@H]2C[C@@H](OC(=O)c2cc(OC)c(OC)c(OC)c2)[C@@H]1OC | 10 µM (active) | 7.94 µM (active) | 2 µM (active) | 11.2 µM (active) | 2.13 µM (active) | 7.94 µM (active) | 7.08 µM (active) | 8.91 µM (active) | 5.62 µM (active) | 3.98 µM (active) |
| CCO/C([O-])=N/c1c[n+](N2CCOCC2)no1 | inactive | inactive | inactive | inactive | inactive | inactive | inactive | inactive | inactive | inactive |
| CCn1cc(C(=O)O)c(=O)c2cc3c(cc21)OCO3 | inactive | inactive | inactive | inactive | inactive | inactive | inactive | inactive | inactive | inactive |
| C[N+](C)(C)CCCCCCCCCC[N+](C)(C)C | 2.51 µM (active) | 2.51 µM (active) | 2.24 µM (active) | 8.91 µM (active) | 6.01 µM (active) | 3.98 µM (active) | 3.98 µM (active) | 3.55 µM (active) | 2.82 µM (active) | 3.16 µM (active) |
| CC(C)(Oc1ccc(CCNC(=O)c2ccc(Cl)cc2)cc1)C(=O)O | inactive | inactive | inactive | inactive |  | inactive | inactive | inactive | inactive | inactive |
| CSc1ccc(C(=O)c2[nH]c(=O)[nH]c2C)cc1 | inactive | inactive | inactive | inactive | inactive | inactive | inactive | inactive | inactive | inactive |
